# Experimental data as given in PubChem BioAssay AID2549 (National Center for Advancing Translational Sciences (NCATS), 2010).
# Several values for one entry are separate records, joined by “and”; a condition that tells them apart may be missing. Equal values may be shown once. In all, about 240,000 compounds went through this assay and about 1,300 (0.54%) were called active. Where a call stands in place of a potency, no number is given. Roughly 1% stayed inconclusive and do not appear here. Calls come from the whole dose curve; as a rule, active = well fitted inhibition curve with a large enough effect; inconclusive = small, poorly fitted or top-dose-only effect; inactive = flat fitted curve, though single readings scatter. For the sample, actives were picked, then their nearest neighbours and some compounds at random. A structure can be active in one record and inactive in another.
# Target: ATP-dependent DNA helicase Q1 (Homo sapiens) (UniProt P46063)
# Sequence (P46063 whole entry, looked up): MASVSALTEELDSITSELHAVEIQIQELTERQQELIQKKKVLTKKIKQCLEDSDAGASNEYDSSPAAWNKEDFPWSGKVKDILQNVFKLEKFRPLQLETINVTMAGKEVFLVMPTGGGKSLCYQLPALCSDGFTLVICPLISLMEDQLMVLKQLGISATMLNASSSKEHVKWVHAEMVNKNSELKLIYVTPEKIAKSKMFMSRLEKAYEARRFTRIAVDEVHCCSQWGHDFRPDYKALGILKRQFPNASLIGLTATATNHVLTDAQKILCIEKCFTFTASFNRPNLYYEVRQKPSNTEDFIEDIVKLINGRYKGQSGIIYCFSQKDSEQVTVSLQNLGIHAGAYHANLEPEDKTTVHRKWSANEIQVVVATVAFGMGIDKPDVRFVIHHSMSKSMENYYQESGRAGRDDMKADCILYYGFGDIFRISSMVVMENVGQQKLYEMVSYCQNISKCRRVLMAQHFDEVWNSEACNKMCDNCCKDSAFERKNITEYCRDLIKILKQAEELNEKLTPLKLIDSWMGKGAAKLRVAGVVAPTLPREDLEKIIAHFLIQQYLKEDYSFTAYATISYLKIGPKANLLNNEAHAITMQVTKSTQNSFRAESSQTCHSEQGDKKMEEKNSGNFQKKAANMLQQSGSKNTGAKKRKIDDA
# Test: qHTS Assay for Inhibitors of RecQ-Like Dna Helicase 1 (RECQ1); note: nearly all actives have a fitted effect of over 30% in size
# Conditions: RECQ1 DNA unwinding, red fluorescence kinetic read; series mostly up to 57.3 µM
# Excerpt: Survival of cells and the faithful propagation of the genome depend on elaborate mechanisms of detecting and repairing DNA damage. Treatment of advanced cancer relies on radiation therapy or chemotherapy, which kill cancer cells by causing extensive DNA damage. It is often found, that cancer cells develop resistance to therapy through enhanced activity of DNA repair functions; this has led to an increased interest in developing drugs that interfere with DNA repair, which could sensitize cancer cells to conventional therapy.
# This validation qHTS assay pertains to human RECQ1, which is important in resolving abnormal DNA structures formed during replication or homologous recombination. Shutting down the expression of RECQ1 leads to chromosomal instability and higher radiation sensitivity in cultured cells.
# The validation assay was a fluorescence quenching based kinetic qHTS for RECQ1 Helicase DNA unwinding. The activity was measured as ATP-dependent separation of a 20-bp DNA duplex extended by 30-nt single-stranded tails (forked duplex). The forked DNA substrate was tagged with rhodamine fluorophore (carboxytetramethyl rhodamine, TAMRA) and BHQ-2 (Black Hole Quencher 2) dark quencher. Strand separation results in an increase in the fluorescence of TAMRA (excitation 525 nm, emission 598 nm). This substrate construct operates in a red-shifted region where very few compound library members have been noted to fluoresce (PubChem AIDs 593 and 594). An additional feature of the assay is the inclusion of 2.5 ug/ml poly (dIdC), to reduce interference by compounds such as DNA intercalators, a major source of false inhibitors.
# Opher Gileadi, Structural Genomics Consortium, University of Oxford
# Screening Center PI: Austin, C.P.
# Screening Center: NIH Chemical Genomics Center [NCGC]
# Three uL of reaction buffer (25 mM Tris-HCl (pH 8.0), 5 mM NaCl, 2 mM MgCl2, 1mM DTT, 0.01% Tween- 20, and 2.5 ug/ml poly(dI-dC), including enzyme (50 nM RECQ1T1), were dispensed into a 1536-well Greiner black assay plate via solenoid-valve based nanoliter dispensers. Compounds (23 nl each in columns 5-48) and control (23 nl each in column 2 as dose-response) were transferred via a Kalypsys pintool equipped with a 1536-pin array. The plates were incubated for 15 min at room temperature, and then 1 ul of substrates (200 nM DNA and 2 mM ATP, final concentrations) was added to start the reaction. The plate was transferred into a ViewLux high-throughput CCD imager where the reaction progress was measured in a discontinuous kinetic mode (two reads spaced 2 hours apart, with intermediate room temperature incubation of the covered assay plate) by using standard red-fluorescence optics (excitation filter 525 nm, emission filter 598 nm). Enzyme-free and vehicle (DMSO) controls were included for signal normalization.
# Potency is the fitted concentration of half-maximal effect.
SMILES,Potency,outcome
O=C(NCC1CC1)C1(C(F)(F)F)C/C(=C\CCO)CCCO1 (centres undefined),inactive,
Oc1ccc(N=Cc2sc3ccccc3c2Cl)cc1,8.91 µM (active),
COCCNC(=O)Nc1ccc2nc(-c3ccco3)c(-c3ccco3)nc2c1,8.91 µM (active),
CCOC(=O)c1ccc[n+](CC(=O)Nc2ccccc2OC(F)F)c1,inactive,
CC(=O)OCC1OC(C#Cc2ccccc2Cl)C=CC1OC(C)=O (centres undefined),,inactive [at 11.5 µM]
COc1ccc(Cl)cc1NC(=O)Cn1nc(-c2ccc(C)cc2)n(C)c1=S,inactive,
Cc1ccc(C)c(CSc2nc(-c3ccco3)nc3c2c(=O)n(C)c(=O)n3C)c1,inactive,
O=C1c2cccnc2C(=O)N1Cc1cccs1,inactive,
COc1ccc(OCC(=O)Nc2nnc(-c3ccco3)s2)cc1,31.6 µM (active),
CC(C)(C)[C@H]1C=C(C(=O)NCc2ccccc2)O[C@@H](OCc2ccc(CO)cc2)C1,inactive,
C=CCNC(=O)CSc1nc2scc(-c3ccco3)c2c(=O)n1CC=C,inactive,
Cc1ccc(NC(=O)CC2S/C(=N/N=C3\CCCc4ccccc43)NC2=O)cc1 (centres undefined),25.1 µM (active),
COc1cc(C(=O)NCc2nnc(SCC(=O)Nc3nc4ccc(C)cc4s3)o2)cc(OC)c1OC,39.8 µM (active),
CC[C@H](C)[C@H](NC(=O)[C@@H](N)CCC(=O)O)C(=O)N[C@@H](CC(C)C)C(=O)N[C@@H](CC(=O)O)C(=O)N[C@H](C(=O)N1CCC[C@H]1C(=O)N[C@@H](CO)C(=O)N[C@H](C(=O)O)[C@@H](C)O)C(C)C,inactive,
CCCCc1nn(-c2ccccc2C(F)(F)F)c(=O)n1Cc1ccc(-c2ccccc2S(=O)(=O)NC(=O)c2sccc2C)cc1,inactive,
Cc1ccc(C)n1C(Cc1ccccc1)C(=O)O (centres undefined),12.6 µM (active),
CC(C)C(=O)N1CCC2(CC1)Oc1ccc(F)cc1C(=O)C21CC(c2ccccc2)=NO1 (centres undefined),inactive,
O=C(NCc1ccccn1)c1cc(Br)ccc1Cl,inactive,
COC(=O)c1ccc(C(NC(=O)OCc2ccccc2)/C(F)=C/[C@@H](C)C(=O)O)cc1 (some centres undefined),inactive,
CCc1nnc(NC(=O)c2sc3nc(C)cc(COC)c3c2N)s1,inactive,
Clc1ccccc1CSc1nnc(-c2ccco2)c(-c2ccco2)n1,35.5 µM (active),
CN(C)c1ccc(-n2cccc2/C=C2/SC(=Nc3ccc(F)cc3)NC2=O)cc1,inactive,
O=[N+]([O-])c1ccc(C=Nc2ccc(Cl)cc2Cl)s1,25.1 µM (active),
Cc1ccc(CNC(=O)C2(C(F)(F)F)C/C(=C\CCO)CCCO2)o1 (centres undefined),inactive,
Cc1ccc(SCC(CC(C)C)N2CCN(CCc3ccccc3)CCC2=O)cc1 (centres undefined),inactive,

SMILES,Potency,outcome
COC(=O)C(CC(C)C)NS(=O)(=O)c1cc(Br)ccc1Br (centres undefined),inactive,
COc1ccc(NC(=O)CSc2nc(NS(=O)(=O)c3ccc(C)cc3)cc(=O)[nH]2)cc1,35.5 µM (active),
CCCCCOC(=O)NCCOC(=O)Nc1ccc(C(=O)OCC)cc1,inactive,
NC(=O)COC(=O)/C=C/c1ccc2ccccc2n1,inactive,
C=C1CCN(C(CC(C)C)C(=O)NCc2cc(OC)c(OC)c(OC)c2)S(=O)(=O)c2ccccc21 (centres undefined),inactive,
Cc1cccc(N=C2NC(=O)/C(=C/c3cn(C)c4ccccc34)S2)c1,inactive,
O=[N+]([O-])c1ccc(N2CCSCC2)cc1O,inactive,
N#C/C(=C\c1ccc(O)c(O)c1)C(N)=O,inactive,
O=C1C2C(c3ccccc3)CC=CC2C(c2ccoc2)N1Cc1ccccc1 (centres undefined),inactive,
CCOP(=O)(OCC)C(Nc1cccc(C)c1)c1ccc(F)cc1 (centres undefined),inactive,
COc1ccc(OC)c(C(=O)c2ccc(C(=O)N3CCN(Cc4csc(C)n4)CC3)cc2)c1,inactive,
O=C(O)C1CC=CC2CCN(C3CCCCC3)C(=O)C21 (centres undefined),inactive,
O=C1N/C(=C/c2cccn2-c2ccccc2)C(=O)N1c1cccc(Cl)c1,inactive,
NCCC(=O)c1ccccc1N,inactive,
CN(c1ccccc1)c1ccc(/C=c2\s/c(=C(/C#N)C(=O)C(C)(C)C)n(Cc3ccco3)c2=O)cc1,17.8 µM (active),
CC(=O)OCC(NC(=O)C(Cc1ccccc1)NC(=O)OC(C)(C)C)C1OC(n2ccc(=O)[nH]c2=O)C(OC(C)=O)C1OC(C)=O (centres undefined),inactive,
Cc1cccc(-c2cc(=O)c3cc(C)ccc3o2)c1,inactive,
COc1ccc(CN2CCC(=O)c3ccccc3S2(=O)=O)cc1,inactive,
COc1ccc(C[C@H](C(=O)O)N2C(=O)c3ccc(C(=O)O)cc3C2=O)cc1,inactive,
Cn1c2ccccc2c(=O)c2c(O)cccc21,inactive,
C=CCn1c(SCc2csc(C)n2)nc2scc(-c3ccc(C)o3)c2c1=O,inactive,
OCCC(O)CO (centres undefined),inactive,
O=C(Nc1nnc(SCc2ccccc2)s1)c1ccco1,inactive,
Cc1cc(Cl)ccc1NNC(=O)c1snnc1C,inactive,
O=[N+]([O-])c1cc(S(=O)(=O)Nc2cccc(Cl)c2)ccc1N=Nc1c(O)[nH]c2ccccc12,inactive,

SMILES,Potency,outcome
CC(=O)Nc1ccc(S(=O)(=O)N2N=NC3C2C2CC4C3(CN(C(=O)OC(C)(C)C)S4(=O)=O)O2)cc1 (centres undefined),inactive,
NS(=O)(=O)c1ccc(NC(=O)COC(=O)CCc2c[nH]c3ccccc23)cc1,inactive,
Cn1cccc1/C=C1\SC(=O)N(CC(=O)Nc2ccc(F)cc2)C1=O,inactive,
O=C(c1cc2c(s1)CCC2)N1CCN(c2ccccc2)CC1,11.2 µM (active),
c1ccc(C2CNCc3c2ccc2ccccc32)cc1 (centres undefined),inactive,
NC(=O)C1=C[C@@H](c2csc3ccccc23)C[C@@H](OCc2ccc(CO)cc2)O1,inactive,
O=C(N/N=C/C=C/c1ccco1)c1cccs1,35.5 µM (active),
O=C(Nc1cc(C(=O)Nc2ccc(S(=O)(=O)O)cc2)cc(C(=O)Nc2ccc(S(=O)(=O)O)cc2)c1)Nc1cc(C(=O)Nc2ccc(S(=O)(=O)O)cc2)cc(C(=O)Nc2ccc(S(=O)(=O)O)cc2)c1,inactive,
CCN(CC)/[N+]([O-])=N/Oc1cc(O/[N+]([O-])=N/N2CCCC2CO)c([N+](=O)[O-])cc1[N+](=O)[O-] (centres undefined),inactive,
Cc1ccc(-c2nc(SCC(=O)Nc3ccccc3OC(F)F)c3c(C)c(C(=O)O)sc3n2)cc1,25.1 µM (active),
C/C(=N\NC(=S)NCc1ccccc1)C1CCCCC1,inactive,
CC(C)C(=O)Nc1c(O)c2ccccc2[nH]c1=O,inactive,
S=C(NCCc1ccccc1)N1CCn2cccc2C1c1ccncc1 (centres undefined),inactive,
CN(C(=O)COC(=O)c1cc(-c2ccco2)nc2ccccc12)C1CCS(=O)(=O)C1 (centres undefined),14.1 µM (active),
Cc1nnnn1/C(=C\c1ccccc1)C(=O)OCC(=O)N1CC2(C)CC1CC(C)(C)C2 (centres undefined),inactive,
CCN1C(=O)c2cccc3c(N)ccc1c23,inactive,
COc1ccc(-c2ccc(C3C4C=CCCC4(C)C(=O)N3Cc3ccccc3)c(F)c2)cc1OC (centres undefined),inactive,
CC1=C(/C=C/C(C)=C/C=C/C(C)=C/C=C/C=C(C)/C=C/C=C(C)/C=C/C(=O)[C@]2(C)C[C@@H](O)CC2(C)C)C(C)(C)C[C@H](O)C1,inactive,
O=C(Nc1ccc2nccnc2c1)c1ccco1,inactive,
CCC1(CC)C(=O)C2=C3C1[C@H](C(=O)OC)C=C(C(=O)OC)C[C@H]3[C@H]1C(=O)N(Cc3ccccc3)C(=O)[C@H]1[C@H]2C (some centres undefined),inactive,
Cc1ccc(S(=O)(=O)Oc2ccc(/C=N/NC(=O)c3c(Cl)cnn3C)cc2)cc1,inactive,
O=C1OCCN1C(=O)[C@H]1[C@H](c2ccccc2)C(c2ccc(F)cc2)=NN1c1ccccc1,inactive,
CCOC(=O)C1=NO[C@@]2(C=C(Br)C(=O)[C@H]3O[C@H]32)C1,28.2 µM (active),
NC(N)=N/N=C/c1ccc(Cl)c([N+](=O)[O-])c1,inactive,
NC(=O)c1sc(-c2ccsc2)cc1N,inactive,

SMILES,Potency,outcome
Oc1ccc(O)c2c(O)cccc12,3.98 µM (active),
C=CCOC(=O)C(=C)C,inactive,
O=S(O)S(=O)(=O)O,inactive,
OC(CCl)CCl,inactive,
O=C1C(c2[nH]c3ccccc3c2O)=Nc2ccccc21,inactive and 35.5 µM (active),
CCCN1CCC(=O)N(C(CSc2ccc(OC)cc2)Cc2ccccc2)CC1 (centres undefined),inactive,
CN1[C@H]2CC(OC(=O)[C@@H](CO)c3ccccc3)C[C@H]1[C@H]1O[C@H]12 (some centres undefined),inactive,
CC(C)C1N=C2c3ccccc3N=C(SCC(=O)c3ccc(O)c(O)c3)N2C1=O (centres undefined),14.1 µM (active),
CNc1nnc(-c2ccco2)s1,inactive,
COCCNC(=O)/C(C#N)=C/c1cccc(OCc2ccccc2)c1,inactive,
Cc1noc(C)c1-c1ccc2ncnc(NC(C)c3ccco3)c2c1 (centres undefined),inactive,
Cc1cc(C)c(OCC(=O)N/N=C/c2ccco2)c(C)c1,inactive,
O=C1OCCN1C(=O)[C@H]1[C@H](c2ccc(F)cc2)C(c2ccccc2)=NN1c1ccc(Br)cc1,inactive,
O=c1cc(-c2ccc(O)cc2)oc2c(-c3cc(-c4cc(=O)c5c(O)cc(O)cc5o4)ccc3O)c(O)ccc12,inactive,
CCCOc1ccc(NC(=O)CC2C(=O)N(C)C(=S)N2Cc2ccc3c(c2)OCO3)cc1 (centres undefined),inactive,
Cc1cc(=O)[nH]c(SCC(=O)Nc2ccc(Br)cc2)n1,inactive,
O=C(Nc1ccc(Cl)cc1)Nc1nnc(/C=C/c2ccccc2)s1,inactive,
CCc1ccc2nc3sc(C(=O)Nc4nnc(CC)s4)c(N)c3cc2c1,31.6 µM (active),
COc1ccc(C2/C=C\CN(C(=O)c3ccc(C)cc3)C(Cc3ccccc3)C(=O)N2Cc2ccc(F)cc2)cc1 (centres undefined),inactive,
Cc1ccc(C)c(SCc2nc3sc(C(=O)O)c(C)c3c(=O)[nH]2)c1,inactive,
COc1ccc(-c2ccc(OC)c(C3C4C=CCC(C)C4C(=O)N3Cc3ccccc3)c2)cc1C (centres undefined),inactive,
CC(=O)Nc1ccc(/C=N/NC(=O)c2cccs2)cc1,inactive,
O=C1c2ccccc2C(=O)N1CCCc1nc(-c2ccccc2)no1,inactive,
O=c1cc(CCl)nc2scc(-c3ccccc3)n12,inactive,
